# Experimental data taken from the supplement of paper PMC3545927.
# The list shows a part of the results. The true hit rate is not given.
# Target: furin, P09958
# Experiment: furin cleavage Z-score vs untreated control; higher = more cleavage, active = 3.5 or more, inactive = 1 or less, 8 variable residues between constant flanks
# Summary of the method: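 Magnetic beads held 8-mer peptides by the N-terminus, each fused to a cDNA oligonucleotide, and purified furin was added for 7.5, 15 or 30 min. Released DNA was sequenced after PCR adapter tagging. The cleavage Z-score is the log count relative to furin-free reactions, lowess-adjusted and divided by median absolute deviation.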
# 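Further: purified furin at 1:10 enzyme:substrate in 50 mM HEPES pH 7.5.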
# Sequence of furin, P09958 (P09958 whole entry): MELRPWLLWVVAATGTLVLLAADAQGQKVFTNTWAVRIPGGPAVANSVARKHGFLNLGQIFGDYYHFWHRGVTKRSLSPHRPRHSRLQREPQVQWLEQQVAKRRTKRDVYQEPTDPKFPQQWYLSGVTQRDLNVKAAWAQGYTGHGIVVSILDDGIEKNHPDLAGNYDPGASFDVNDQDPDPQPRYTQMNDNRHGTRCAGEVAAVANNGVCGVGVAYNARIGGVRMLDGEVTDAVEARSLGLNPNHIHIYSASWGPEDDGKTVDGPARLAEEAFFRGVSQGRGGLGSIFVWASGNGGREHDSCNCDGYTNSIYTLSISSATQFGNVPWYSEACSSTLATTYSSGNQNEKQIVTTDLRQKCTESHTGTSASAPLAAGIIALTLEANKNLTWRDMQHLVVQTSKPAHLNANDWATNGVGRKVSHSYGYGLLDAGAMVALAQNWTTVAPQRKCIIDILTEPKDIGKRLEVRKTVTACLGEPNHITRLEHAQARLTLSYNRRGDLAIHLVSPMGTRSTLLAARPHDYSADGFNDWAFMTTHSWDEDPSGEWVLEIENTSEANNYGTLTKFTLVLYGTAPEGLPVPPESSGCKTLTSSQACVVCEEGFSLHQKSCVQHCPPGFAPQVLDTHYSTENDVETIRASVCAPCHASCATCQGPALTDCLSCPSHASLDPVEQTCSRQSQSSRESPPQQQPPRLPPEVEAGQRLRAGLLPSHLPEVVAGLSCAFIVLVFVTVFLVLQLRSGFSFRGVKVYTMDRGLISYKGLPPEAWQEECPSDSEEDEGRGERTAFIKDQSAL
Sequence,furin cleavage Z-score (7.5 min),furin cleavage Z-score (15 min),furin cleavage Z-score (30 min)
CASAPPGDPPAGNASASA [HC1544],-0.56 (inactive),-0.28 (inactive),-0.205 (inactive)
CAFVQRFRRSAGNASASA [FS-236],11.9 (active),11.2 (active),9.2 (active)
CAALGLERRSAGNASASA [FS-1444],-0.628 (inactive),-0.614 (inactive),0.553 (inactive)
CAAPRRPRRPAGNASASA [FS-116],0.169 (inactive),0.142 (inactive),0.528 (inactive)
CAAPRRFRRSAGNASASA [FS-399],9.1 (active),8.32 (active),8.51 (active)
CAAPERERRSAGNASASA [FS-215],8.78 (active),11.7 (active),7.74 (active)
CAQARRFRRSAGNASASA [FS-844],14.3 (active),14.1 (active),9.61 (active)
CADEEVVTSTAGNASASA [HC2292],1.62,0.883 (inactive),1.1
CATTPCSGSPAGNASASA [HC1939],0.991 (inactive),-1.49 (inactive),0.61 (inactive)
CAEVSCHRPSAGNASASA [HC2357],0.821 (inactive),0.257 (inactive),-0.805 (inactive)
CAVVCCSMDYAGNASASA [HC2071],-0.0968 (inactive),0.0602 (inactive),-0.172 (inactive)
CATTECSGSWAGNASASA [HC1872],-0.691 (inactive),-0.533 (inactive),-0.721 (inactive)
CANNHVYRRSAGNASASA [FS-834],2.73,4.48 (active),3.35
CAMEECSNHLAGNASASA [HC1741],-0.217 (inactive),1.15,0.956 (inactive)
CAALIRKLRDAGNASASA [FS-1303],10.1 (active),10.2 (active),7.71 (active)
CAACARKFRDAGNASASA [FS-1],0.95 (inactive),-0.474 (inactive),-0.446 (inactive)
CAALARKMIGAGNASASA [HC622],-0.391 (inactive),-0.298 (inactive),-0.269 (inactive)
CAALARSHRDAGNASASA [FS-1183],3.5 (active),2.5,3.98 (active)
CAEMEVPCHRAGNASASA [HC2446],1.88,3.24,0.262 (inactive)
CAKPTLHGPTAGNASASA [HC968],0.718 (inactive),0.412 (inactive),-0.00703 (inactive)
CAELTPAETTAGNASASA [HC925],-0.725 (inactive),0.302 (inactive),-0.347 (inactive)
CAAPTRARRTAGNASASA [FS-1111],9.32 (active),8.24 (active),6.87 (active)
CAGKARARRTAGNASASA [FS-782],7.77 (active),7.95 (active),6.06 (active)
CAVLVLNPSVAGNASASA [HC786],1.78,-1.12 (inactive),0.0915 (inactive)
CAEVVTQTWVAGNASASA [HC159],-0.939 (inactive),1.5,1.45
CAMEETSQHLAGNASASA [HC16],0.191 (inactive),1.87,1.08
